Among the test systems are HCT-15 colon; HT29 colon; SNB-75 CNS; SNB-19 CNS; U251 CNS; PC-3 prostate; SK-MEL-5 melanoma; UACC-62 melanoma; LOX IMVI melanoma; SK-MEL-28 melanoma; SK-MEL-2 melanoma; EKVX NSCLC; SN12C renal; UO-31 renal; TK-10 renal; ACHN renal; CAKI-1 renal; A498 renal; CCRF-CEM leukemia; MOLT-4 leukemia.
Holding throughout (assay): NCI-60 one-dose screen, 48 h (100 = growth as untreated, 0 = no growth, -100 = all killed)
Holding throughout (settings): 10 µM unless noted

About 83,000 compounds went through this panel and 20% of them were active in at least one assay; those are over-represented in the sample as a whole.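 Testing used 96-well plates and a 48-hour single-concentration exposure. Example: -40 means 40% of the starting cells died.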 Values without a mark were called inactive. Calls of active or inactive are those of the source. The calls were made as follows: active = growth percent below 10; inactive = the rest.

For `CNC(=O)c1cc(-c2ccc(NS(=O)(=O)c3ccc(C)cc3)cc2)nc2cccnc12`, the growth in the test with HCT-15 colon is 105%; in the test with HT29 colon it was 109%; in the test with SNB-75 CNS, 104%; with SNB-19 CNS, 99.8%; in the test with U251 CNS, 101%; with PC-3 prostate, 99.7%. Besides, the growth was 103% in the test on SK-MEL-5 melanoma; 90.4% in the test on UACC-62 melanoma; 100% in the test with LOX IMVI melanoma; 119% with SK-MEL-28 melanoma; 102% in the test on SK-MEL-2 melanoma; 95.9% in the test with EKVX NSCLC. Besides, the growth was 103% in the test on SN12C renal; 81.5% in the test on UO-31 renal; 118% in the test on TK-10 renal; 104% with ACHN renal; 94.4% in the test on CAKI-1 renal; 106% in the test on A498 renal. In addition, the growth in the test with CCRF-CEM leukemia is 109%; in the test with MOLT-4 leukemia, 100%.

With `CCO/C=N/C1=C(C#N)C(c2ccc(Cl)cc2)c2sc3c(C)cccc3c2O1` (stereo not drawn), the growth was 12.5% in the test on HCT-15 colon; 4.77% (active) in the test with HT29 colon; -5.08% (active) in the test with SNB-75 CNS; 18.4% with SNB-19 CNS; 20.7% in the test with U251 CNS; 12% with PC-3 prostate. Further, the growth with SK-MEL-5 melanoma was 30.7%; in the test with UACC-62 melanoma it was 9.19% (active); in the test on LOX IMVI melanoma it was 22.1%; in the test with SK-MEL-28 melanoma it was 60.5%; in the test on SK-MEL-2 melanoma, 42.6%; with EKVX NSCLC, 45.9%. Also, the growth in the test on SN12C renal was 26.2%; in the test with UO-31 renal, 30.3%; with TK-10 renal it was 62.2%; in the test with ACHN renal, 31.8%; in the test with CAKI-1 renal, 39.5%; in the test on A498 renal, -5.08% (active). Also, the growth is 16.2% in the test with CCRF-CEM leukemia and 18.8% with MOLT-4 leukemia.

On to `CCCCCc1ccc(S(=O)(=O)Nc2cccc(-c3csc(NC(=O)CN4CCN(C)CC4)n3)c2)cc1`, for which the growth is 11.7% in the test on HCT-15 colon; 25.5% with HT29 colon; 89.5% in the test with SNB-75 CNS; 85% in the test on SNB-19 CNS; 49.7% in the test on U251 CNS; 67.1% with PC-3 prostate. The growth in the test with SK-MEL-5 melanoma was 50.8%; with UACC-62 melanoma, 92.2%; in the test with LOX IMVI melanoma it was -58% (active); with SK-MEL-28 melanoma, 89.4%; in the test with SK-MEL-2 melanoma it was 100%; in the test on EKVX NSCLC it was 89.2%. Also, the growth with SN12C renal was 90.6%; in the test with UO-31 renal, 75%; with TK-10 renal, 115%; in the test on ACHN renal, 91.8%; in the test on CAKI-1 renal, 78.5%; in the test on A498 renal, 82.9%. In addition, the values for the growth with CCRF-CEM leukemia and in the test on MOLT-4 leukemia were 27.2% and 20.8%, respectively.

As for `Cn1cc(-c2nc(N)nnc2-c2c[nH]c3ccc(Br)cc23)c2cc(Br)ccc21`, the growth is 29.8% with HCT-15 colon; 14.1% with HT29 colon; 55.8% with SNB-75 CNS; 43.1% with SNB-19 CNS; 27.9% with U251 CNS; 20.2% with PC-3 prostate. Moreover, the growth in the test on SK-MEL-5 melanoma was 42.9%; in the test with UACC-62 melanoma, 27.4%; with LOX IMVI melanoma, 44%; in the test with SK-MEL-28 melanoma, 60.1%; in the test on SK-MEL-2 melanoma, 26.8%; in the test on EKVX NSCLC, 65.1%. The growth in the test with SN12C renal was 44.7%; with UO-31 renal, 54.1%; in the test on TK-10 renal, 98%; in the test on ACHN renal it was 52%; with CAKI-1 renal it was 40.3%; in the test on A498 renal it was 18.3%. Moreover, the growth in the test with CCRF-CEM leukemia is 11.8%; in the test with MOLT-4 leukemia, 17.7%.

Regarding `N#Cc1cccc(/C(N)=N/C(N)=N/c2nc3ccccc3s2)c1`, the growth with HCT-15 colon is 31.9%; in the test with HT29 colon, 11.3%; with SNB-75 CNS, 22.2%; with SNB-19 CNS it was 27.3%; with U251 CNS, 27.7%; in the test on PC-3 prostate, 17.7%. The growth was 41.5% in the test with SK-MEL-5 melanoma; 34.5% with UACC-62 melanoma; 46.2% in the test with LOX IMVI melanoma; 65.4% in the test with SK-MEL-28 melanoma; 40.4% in the test with SK-MEL-2 melanoma; 43.3% with EKVX NSCLC. Besides, the growth with SN12C renal is 34.9%; with UO-31 renal, 44.2%; in the test with TK-10 renal, 81.3%; in the test on ACHN renal it was 48.3%; in the test on CAKI-1 renal, 34%; with A498 renal it was -4.3% (active). Besides, in the test on CCRF-CEM leukemia, the growth was 6.56% (active).

Consider `C=C=COc1cccc(/C(N)=N/C(N)=N/c2nc3ccccc3s2)c1`, for which the growth in the test with HCT-15 colon was 83.6%; with HT29 colon, 107%; in the test on SNB-75 CNS, 85.6%; in the test with SNB-19 CNS it was 97.5%; in the test on U251 CNS it was 80.5%; in the test with PC-3 prostate, 30.3%. The growth is 98.5% in the test on SK-MEL-5 melanoma; 94.2% in the test with UACC-62 melanoma; 37.7% in the test with LOX IMVI melanoma; 64% with SK-MEL-28 melanoma; 104% in the test with SK-MEL-2 melanoma; 55.8% with EKVX NSCLC. Further, the growth is 66.7% in the test with SN12C renal; 31.2% with UO-31 renal; 133% with TK-10 renal; 79.7% in the test on ACHN renal; 36.9% in the test on CAKI-1 renal; 79.7% in the test with A498 renal. Also, the results for the growth in the test on CCRF-CEM leukemia and in the test with MOLT-4 leukemia were 32% and 47.4%, respectively.

With `c1ccc(C(c2nc3ncncc3[nH]2)N2CSc3nc4ccccc4n3C2)cc1` (stereo not drawn), the growth with HCT-15 colon is 101%; in the test with HT29 colon, 107%; in the test on SNB-75 CNS it was 91%; in the test with SNB-19 CNS, 100%; in the test on U251 CNS, 107%; with PC-3 prostate it was 95.6%. For the same molecule, the growth in the test with SK-MEL-5 melanoma is 106%; in the test with UACC-62 melanoma, 93.1%; in the test on LOX IMVI melanoma, 102%; in the test on SK-MEL-28 melanoma it was 104%; with SK-MEL-2 melanoma, 103%; in the test with EKVX NSCLC, 97.5%. The growth with SN12C renal is 98.8%; in the test on UO-31 renal, 82.7%; with TK-10 renal, 115%; in the test with ACHN renal, 94.7%; with CAKI-1 renal, 89.5%; with A498 renal, 102%. The growth in the test on CCRF-CEM leukemia was 108%.

(Values after PubChem BioAssay (NCI).)
